Some test systems named below: DU-145 prostate; K-562 leukemia; MALME-3M melanoma; MDA-MB-231 breast; RXF 393 renal; SF-268 CNS; SF-295 CNS; SF-539 CNS; UACC-257 melanoma; M14 melanoma; HCT-15 colon; HT29 colon; SNB-75 CNS; SNB-19 CNS; U251 CNS; SK-MEL-5 melanoma; UACC-62 melanoma; LOX IMVI melanoma; SK-MEL-28 melanoma.
Test in all cases: NCI-60 one-dose screen, 48 h (100 = growth as untreated, 0 = no growth, -100 = all killed)
What all share (conditions): 10 µM unless noted

Molecules are shown by their SMILES. About 83,000 compounds went through this panel and 20% of them were active in at least one assay; those are over-represented in the sample as a whole.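 96-well plates, one dose, 48 hours. Percent growth reported; active if below 10.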 A number with no mark means an inactive call. Activity calls are given as the source filed them.

On to `CN(C)C(=S)Sc1ccc([N+](=O)[O-])cc1[N+](=O)[O-]`, for which the growth was 64.7% with DU-145 prostate; 8.13% (active) with K-562 leukemia; -4.06% (active) in the test on MALME-3M melanoma; 44.3% in the test on MDA-MB-231 breast; -61.1% (active) in the test with RXF 393 renal; 52.8% in the test with SF-268 CNS. The growth was 90.3% with SF-295 CNS; 52.1% in the test on SF-539 CNS; 41.4% in the test on UACC-257 melanoma; 8.95% (active) in the test with M14 melanoma; 5.29% (active) in the test on HCT-15 colon; -16.6% (active) with HT29 colon. The growth was 57.4% with SNB-75 CNS; 83.2% with SNB-19 CNS; 6.55% (active) in the test with U251 CNS; 17.2% in the test with SK-MEL-5 melanoma; 33.5% with UACC-62 melanoma; -4.79% (active) with LOX IMVI melanoma. Also, the growth with SK-MEL-28 melanoma was 75.1%.

With `CC(C)CCNCC(C)(C)O`, the growth in the test with DU-145 prostate was 118%; with K-562 leukemia it was 109%; in the test on MALME-3M melanoma it was 121%; with MDA-MB-231 breast, 116%; in the test on RXF 393 renal, 117%; with SF-268 CNS, 106%. Further, the growth is 111% in the test on SF-295 CNS; 101% in the test with SF-539 CNS; 102% in the test on UACC-257 melanoma; 110% in the test on M14 melanoma; 99.1% in the test with HCT-15 colon; 103% with HT29 colon. Moreover, the growth in the test with SNB-75 CNS is 90.3%; in the test on SNB-19 CNS, 109%; with U251 CNS it was 104%; in the test on SK-MEL-5 melanoma, 113%; in the test on UACC-62 melanoma, 111%; with LOX IMVI melanoma it was 101%. Besides, in the test on SK-MEL-28 melanoma, the growth was 122%.

For `COc1cc2c(cc1OC(C)=O)C(=O)CCCC2`, the growth is 128% with DU-145 prostate; 186% in the test on K-562 leukemia; 93.3% in the test with MALME-3M melanoma; 112% in the test with MDA-MB-231 breast; 94.2% in the test on RXF 393 renal; 107% in the test with SF-268 CNS. Further, the growth in the test on SF-295 CNS is 107%; with SF-539 CNS, 90.9%; with UACC-257 melanoma it was 86.7%; in the test with M14 melanoma, 87.9%; with HCT-15 colon, 83%; in the test with HT29 colon, 96.5%. Moreover, the growth in the test with SNB-75 CNS is 54.2%; in the test with SNB-19 CNS, 109%; in the test with U251 CNS, 94.4%; in the test with SK-MEL-5 melanoma it was 90.1%; in the test on UACC-62 melanoma it was 105%; with LOX IMVI melanoma it was 95.6%. Besides, in the test with SK-MEL-28 melanoma, the growth was 95.2%.

Turning to `O=C1COCCN1c1ccc(Nc2nc(Cl)nc(N3CCOCC3)n2)cc1`, the growth with DU-145 prostate was 102%; in the test with K-562 leukemia, 100%; with MALME-3M melanoma, 96.3%; in the test with MDA-MB-231 breast it was 103%; with RXF 393 renal, 92.4%; with SF-268 CNS, 99.4%. Moreover, the growth in the test with SF-295 CNS was 94.4%; in the test on SF-539 CNS, 96.5%; in the test with UACC-257 melanoma it was 98.2%; in the test on M14 melanoma it was 98.2%; with HCT-15 colon it was 91.8%; in the test with HT29 colon, 89.4%. In addition, the growth in the test on SNB-75 CNS was 89.7%; with SNB-19 CNS, 95.9%; with U251 CNS, 101%; in the test on SK-MEL-5 melanoma, 100%; with UACC-62 melanoma it was 96%; in the test with LOX IMVI melanoma, 93.8%. Further, in the test with SK-MEL-28 melanoma, the growth was 101%.

For `CC1(C)CC[C@]2(C(=O)O)CC[C@]3(C)C(=CC[C@@H]4[C@@]5(C)C/C(=C/c6ccco6)C(=O)C(C)(C)[C@@H]5CC[C@]43C)[C@@H]2C1`, the growth is -45% [100 µM] (active) in the test with DU-145 prostate; 10.5% [100 µM] with K-562 leukemia; -80.7% [100 µM] (active) in the test with MALME-3M melanoma; -77.9% [100 µM] (active) with MDA-MB-231 breast; -68.5% [100 µM] (active) in the test with RXF 393 renal; -27.2% [100 µM] (active) in the test with SF-268 CNS. Moreover, the growth with SF-295 CNS is -56.2% [100 µM] (active); with SF-539 CNS, -83.3% [100 µM] (active); with UACC-257 melanoma, -23.7% [100 µM] (active); in the test on M14 melanoma, -31.5% [100 µM] (active); in the test with HCT-15 colon it was -38.6% [100 µM] (active); with HT29 colon it was -56.7% [100 µM] (active). For the same molecule, the growth was -15.6% [100 µM] (active) in the test on SNB-75 CNS; -9.61% [100 µM] (active) in the test on SNB-19 CNS; -36.1% [100 µM] (active) in the test on U251 CNS; -75.8% [100 µM] (active) with SK-MEL-5 melanoma; -89.7% [100 µM] (active) in the test with UACC-62 melanoma; -95.1% [100 µM] (active) in the test with LOX IMVI melanoma. The growth with SK-MEL-28 melanoma is -79.5% [100 µM] (active).

Regarding `O=C(N[C@@H]1CCCc2ccccc21)[C@H](CCC(=O)N1CCN(C2CCCCC2)CC1)N1C(=O)[C@@H](N2C(=O)OC[C@@H]2c2ccccc2)[C@H]1/C=C/c1ccccc1`, the growth in the test with DU-145 prostate is 57.9%; with K-562 leukemia it was 14.6%; with MALME-3M melanoma, -41.1% (active); with MDA-MB-231 breast it was 16.4%; in the test on RXF 393 renal it was 23%; in the test on SF-268 CNS it was 15.8%. In addition, the growth was 30.3% in the test on SF-295 CNS; 4.65% (active) in the test with SF-539 CNS; 10.7% in the test on UACC-257 melanoma; 14.2% in the test with M14 melanoma; 12.1% in the test with HCT-15 colon; -14.2% (active) with HT29 colon. Moreover, the growth is 65.7% in the test on SNB-75 CNS; 39.2% with SNB-19 CNS; 30.6% in the test on U251 CNS; -93.2% (active) in the test with SK-MEL-5 melanoma; 51% in the test with UACC-62 melanoma; -40.5% (active) in the test on LOX IMVI melanoma. The growth in the test with SK-MEL-28 melanoma is 24.8%.

Turning to `C#C[C@]1(O)CC[C@H]2[C@@H]3CC=C4c5nc(N)sc5CC[C@]4(C)[C@H]3CC[C@@]21C`, the growth in the test on DU-145 prostate is 71.2%; with K-562 leukemia it was 29.7%; in the test on MALME-3M melanoma, 42.1%; in the test with MDA-MB-231 breast, 45.4%; with RXF 393 renal it was -22.4% (active); with SF-268 CNS, 62.8%. Further, the growth was -43.6% (active) with SF-295 CNS; -32% (active) in the test on SF-539 CNS; 72.8% in the test on UACC-257 melanoma; 81.1% with M14 melanoma; 42.4% in the test on HCT-15 colon; 41.6% with HT29 colon. Moreover, the growth with SNB-75 CNS is -5.36% (active); with SNB-19 CNS, 71.6%; with U251 CNS it was 38.1%; with SK-MEL-5 melanoma, 60.4%; with UACC-62 melanoma it was 30.3%; with LOX IMVI melanoma it was 55.4%. In the test with SK-MEL-28 melanoma, the growth was 57.1%.

The values above are taken from PubChem BioAssay (NCI).
